HSP90 inh: HSP90 refolding inhibition in rabbit reticulocyte lysate. luciferase refolding luminescence, 3 h. inhibition, % at 5.6 µM. 290,000 compounds, 0.91% hits. AID 1789;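 active means inhibition above the screen-wide mean plus 3 SD, computed separately per campaign, cut at about 16% in these data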;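 further: 0% = DMSO wells and 100% = 60 µM geldanamycin wells; inhibitors lower the luminescence because luciferase stays unfolded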
HIF activator: HIF pathway transcriptional activation | activation, % at 7.5 µM (by protocol) | U2OS HRE-luciferase reporter, luminescence; normalized: DMSO 0%, desferrioxamine 100% | 300,000 compounds, 0.32% hits;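 active means mean activation of at least 10% of the iron chelator positive control signal, with at least half of replicates also reaching 10%; inconclusive means mean and replicate majority disagree about reaching 10%; inactive means mean and most replicates under 10%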
HSF1 activator: increases HSF-1 driven luciferase reporter signal | NIH3T3-HGL HSF-1 luciferase reporter, MG132, 8 h; 100% = twice DMSO control signal | 300,000 compounds, 1.7% hits | activation, % at 9 µM;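 active means mean replicate activation of at least 50% with a set share of replicates each reaching 50%; inconclusive means only one of those two conditions met; inactive means mean below 50% and too few replicates reaching it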;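 further: 0% = median of the neutral control wells and 100% = twice that signal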
ARNT TACC3 PPI: disrupts binding between human ARNT and TACC3; Q9Y6A5; AlphaScreen His-ARNT PAS-B/GST-TACC3 binding, luminescence; TACC3 fragment carries E629A point mutation; inhibition, % at 9.99 µM; 390,000 compounds, 0.66% hits; AID 623870;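 active means mean inhibition of replicates at least 50% and at least half of replicates each reaching 50%; inconclusive means half or more replicates reach 50% but mean below 50%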;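 further: 0% = complete ARNT plus TACC3 wells and 100% = ARNT alone without TACC3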
HSF1 inhib: HSF1 inhibition; activity change, negative = inhibition, % at 7.5 µM (by protocol); 300,000 compounds, 0.77% hits; AID 2098; NIH3T3-HGL HSE-luciferase, MG132-induced, luminescence 8 h; stronger effect = lower value;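 active means more than half of replicate wells show activity change below -50%, luminescence cut by over half; inconclusive means some wells, but at most half, below -50%; inactive means no replicate well below -50%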;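 further: luciferase reports HSF-1 transcriptional activity via heat shock element; 0% = median of DMSO wells and -100% = zero luminescence signal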
HSP90 confirm: confirmation of HSP90 inhibitors | shares compounds with HSP90 inh | rabbit reticulocyte lysate, luciferase refolding luminescence, 3 h | inhibition, % at 5.9 µM | 2,300 compounds, 64% hits | AID 1846; in the data active means inhibition above about 18%;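 further: 0% = vehicle wells and 100% = reference inhibitor wells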
luciferase ctr: firefly luciferase inhibition, HSP90 counter-screen | shares compounds with HSP90 inh | purified native firefly luciferase, luminescence | inhibition, % at 5.9 µM | 2,300 compounds, 48% hits;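 active means inhibition above the mean inhibition of all tested sample wells plus 3 SD, cut at about 10% in these data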;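 further: 0% = DMSO with luciferase and 100% = wells lacking luciferase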
Target sequence (P08659 whole entry, looked up): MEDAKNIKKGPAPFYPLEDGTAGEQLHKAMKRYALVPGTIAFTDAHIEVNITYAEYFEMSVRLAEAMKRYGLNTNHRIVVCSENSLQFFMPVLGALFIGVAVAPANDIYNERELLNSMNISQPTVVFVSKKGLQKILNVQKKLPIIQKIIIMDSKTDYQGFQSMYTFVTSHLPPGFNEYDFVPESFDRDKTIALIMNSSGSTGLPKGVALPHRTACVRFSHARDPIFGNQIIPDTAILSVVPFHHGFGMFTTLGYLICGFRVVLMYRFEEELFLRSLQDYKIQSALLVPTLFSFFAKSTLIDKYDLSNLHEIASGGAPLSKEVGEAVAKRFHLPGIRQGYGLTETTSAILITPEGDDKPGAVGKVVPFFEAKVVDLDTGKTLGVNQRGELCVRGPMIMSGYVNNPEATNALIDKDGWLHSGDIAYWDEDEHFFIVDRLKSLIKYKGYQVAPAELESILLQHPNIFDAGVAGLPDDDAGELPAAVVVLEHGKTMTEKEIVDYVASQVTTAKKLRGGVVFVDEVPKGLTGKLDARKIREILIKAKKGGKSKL
Starred values were filed as active, the others as inactive; ? = inconclusive; / = no result shown. This is a sample that favours compounds with a hit; in the whole collection about 3.1% have one here.

SMILES | HSP90 inh | HIF activator | HSF1 activator | ARNT TACC3 PPI | HSF1 inhib | HSP90 confirm | luciferase ctr
Cc1ccc(-c2cn3cccc(C)c3n2)cc1 | 18* | -1 | 78* | -11 | 38 | 29* | 28*
c1ccc(CCc2nc(-c3ccccn3)no2)cc1 | -1 | 2 | 34 | 4 | 21 | / | /
CC=Cc1ccc2n(c1=O)C[C@H]1[C@H](CO)[C@@H](C(=O)NCC3CC3)[C@@H]2N1Cc1ccncc1 (mixture of isomers) | / | / | / | 5 | / | / | /
Cc1nc(N)sc1-c1csc(Nc2ccccc2)n1 | 26* | -2 | -3 | / | -4 | -5 | -16
CC(C)c1ccc(-c2nc3ccccc3s2)cc1 | 84* | -4 | -92 | -11 | -91* | 98* | 94*
COc1ccc(-c2csc(-c3ccc(C(=O)O)cc3)n2)cc1 | 19* | 1 | 43 | / | 13 | 39* | 0
Cc1cc(/C=C2\SC(=S)N(C)C2=O)c(C)n1-c1ccc(O)cc1 | 60* | -4 | -51 | 3 | -52* | 82* | 82*
O=C(Nc1ccc(N2CCOCC2)cc1)C1CCN(S(=O)(=O)Cc2ccccc2)CC1 | 25* | -2 | 3 | -3 | 0 | 0 | -5
Cc1conc1NC(c1cccs1)c1ccc2cccnc2c1O (stereo not drawn) | 6 | 3 | -35 | / | -31 | / | /
COc1ccc(OC)c(NC(=O)c2[nH]c(C)c(C(C)=O)c2C)c1 | 27* | 1 | -2 | -9 | 9 | -2 | -4
COc1ccc(S(=O)(=O)N(C)C[C@H]2OCc3ccccc3-c3ccccc3C(=O)N([C@H](C)CO)C[C@@H]2C)cc1 | / | / | / | 11 | / | / | /
CNC(=O)C[C@@H]1CC[C@@H]2[C@@H](COc3ccc(NS(=O)(=O)c4cccc(F)c4)cc3C(=O)N2C)O1 | / | / | / | -17 | / | / | /
N/C(=N\OC(=O)COc1ccccc1)c1ccccn1 | -5 | 3 | 33 | 1 | 9 | / | /
CCOC(=O)C(CCCP(=O)(c1ccccc1)c1ccccc1)(NC(C)=O)C(=O)OCC | 23* | 0 | -11 | -1 | -9 | -9 | -12
O=C(NCCCl)NNc1c(Cl)cc(Cl)cc1Cl | 1 | 0 | / | -6 | / | / | /
O=C(NCCN1CCOCC1)c1ccc2c(c1)N(Cc1cccc(F)c1)C(=O)c1ccccc1S2 | 20* | 0 | -3 | 2 | 1 | -4 | -8
COc1ccc2c(c1)CC/C(=C/c1cc(OC)c(OC)c(OC)c1)C2=O | -6 | 0 | -15 | 10 | 3 | / | /
Cc1nc(SCc2cccc(C(=O)O)c2)nc2c1CCCC2 | 18* | -2 | -33 | -6 | -27 | 47* | 18*
CCC(=O)Nc1cc2nn(-c3ccc(OC)cc3)nc2cc1C | 4 | 0 | -31 | -23 | -12 | / | /
CC(C)c1cc(C(N)=O)c(NC(=O)c2cccc(COc3ccc(Cl)cc3)c2)s1 | 49* | 0 | -18 | / | -9 | 71* | 69*
CCCC(=O)N1CCN(c2ccc(NC(=O)c3ccc([N+](=O)[O-])o3)cc2)CC1 | -1 | -3 | 8 | 3 | -11 | / | /
CO[C@@H]1CN(C)C(=O)c2cc(NC(=O)c3nc4ccccc4s3)ccc2OC[C@@H](C)N(Cc2ccccc2)C[C@H]1C | / | / | / | 4 | / | / | /
C[C@H](CO)N1C[C@H](C)[C@H](CN(C)S(=O)(=O)c2cccs2)OCCCC[C@H](C)Oc2ccc(NC(=O)Nc3cccc4ccccc34)cc2C1=O | / | / | / | -2 | / | / | /
CO[C@H]1CN(C)C(=O)c2cc(NC(=O)c3ccccc3)ccc2OC[C@H](C)N(C)C[C@H]1C | / | / | / | -7 | / | / | /
CC(=O)Nc1ccc(Nc2nc(-c3cc4ccccc4oc3=O)cs2)cc1 | -4 | 2 | -3 | -1 | 17 | / | /
SMILES | HSP90 inh | HIF activator | HSF1 activator | ARNT TACC3 PPI | HSF1 inhib | HSP90 confirm | luciferase ctr
CC(C)(C)c1cc(NC(=O)c2cccs2)no1 | 21* | 2 | 22 | / | 18 | 36* | 13*
CCOC(=O)CNC(=O)c1sc(NC(=O)c2cccc(F)c2)nc1C | 32* | -20 | -5 | 0 | 4 | 32* | -23
C[C@H]1CCCCO[C@H](CN(C)CC2CCCCC2)[C@@H](C)CN([C@@H](C)CO)C(=O)c2cc(NC(=O)NC3CCCCC3)ccc2O1 | / | / | / | -4 | / | / | /
COc1ccc(C(=O)Cn2c(C)nc([N+](=O)[O-])c2Br)cc1 | 22* | 0 | 172* | -3 | 97 | 1 | -7
C[C@H](CO)N1C[C@H](C)[C@@H](CN(C)Cc2ccccc2)Oc2ccc(NS(=O)(=O)c3ccccc3)cc2C1=O | / | / | / | 11 | / | / | /
Nc1cc(=O)[nH]c(SCC(=O)NNC(=O)c2ccccc2)n1 | / | 0 | 14 | 6 | -1 | / | /
Oc1cccc(-c2nc3ccccc3s2)c1 | 24* | 0 | 38 | -2 | 26 | 50* | 34*
CCOC(=O)c1c2c3c(cccc3[nH]c1=O)C(=O)c1ccccc1-2 | 1 | 0 | 7 | 1 | -13 | / | /
C[C@@H]1CN([C@@H](C)CO)S(=O)(=O)c2ccc(C#C[C@@H](C)O)cc2O[C@H]1CN(C)Cc1ccc(-c2ccccc2)cc1 | / | / | / | 0 | / | / | /
CC(C)(C)c1ccc(C(=O)Nc2cccc3c(=O)[nH][nH]c(=O)c23)cc1 | 47* | 0 | -61 | -42 | -61* | 62* | 21*
CCCOc1ccc(CSc2nc3ccccc3[nH]2)cc1 | -2 | 3 | 35 | -3 | 27 | / | /
O=c1nc(N/N=C/C=C/c2ccccc2)cn[nH]1 | 23* | 0 | 2 | 15 | -2 | 78* | 65*
CC(C)Cc1nc2sc3c(NCc4ccco4)ncnc3c2c2c1COC(C)(C)C2 | 1 | -1 | 18 | -3 | 8 | / | /
CC(=O)NC1C(=O)N=C(SCc2ccccc2)NC1=O (stereo not drawn) | 49* | 0 | 22 | -6 | 6 | 2 | -5
CC(C)CNC(=O)[C@@H]1c2ccccc2C(=O)N(CC23CC4CC(CC(C4)C2)C3)[C@H]1c1ccc(CO)cc1 | / | / | / | -21 | / | / | /
C[C@@H]1CCCCO[C@@H](CN(C)Cc2ccc3c(c2)OCO3)[C@H](C)CN([C@@H](C)CO)C(=O)c2cc(NC(=O)CCCN(C)C)ccc2O1 | / | / | / | 6 | / | / | /
CN(C)c1ccc(N=Nc2cccc(F)c2)cc1 | 39* | 1 | -2 | / | 6 | 47* | 41*
O=C(c1ccc(NS(=O)(=O)c2cccc(F)c2)cc1)N1CCCCC1 | 24* | 0 | -8 | -9 | -4 | -9 | -11
COCC#Cc1ccc2c(c1)O[C@H](CN(C)Cc1ccccn1)[C@@H](C)CN([C@H](C)CO)S2(=O)=O | / | / | / | -2 | / | / | /
O=C(N[C@@H]1CC[C@H](CCNS(=O)(=O)c2ccccc2)O[C@@H]1CO)c1cccc(F)c1 | / | / | / | 5 | / | / | /
